Each structure is given as a SMILES string. “And” between values parts separate entries of the source, which are not always exact repeats. Equal values may be shown once. Inconclusive results are not listed. A number with no mark means an inactive call. The source made the active and inactive calls. Unless noted, calls come from the whole dose curve; as a rule, active = well fitted curve in the direction sought with a large enough effect in the repeat runs; inconclusive = weak or mixed curves; inactive = no such curve, though single readings can be large; an effect the other way counts as inactive or inconclusive.

We go through 29 compounds from PubChem BioAssay (NCATS).

Experiment [1] deals with Cytochrome P450 2D6 (Homo sapiens) (UniProt P10635). Briefly: Cytochrome P450 family 2 subfamily D member 6 (CYP2D6) small molecule antagonists: luciferase biochemical (cell-free) qHTS assay (AID 1645840). For activity change, negative = inhibition: series mostly up to about 57 µM; % is set by controls: 0 for no effect and ±100 for the full control effect. Note: nearly all actives have a fitted effect of over 55% in size. Note: potency is the fitted concentration of half-maximal effect. The procedure, abridged: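 P450-Glo luminescent screen: recombinant CYP2D6 enzyme–proluciferin substrate mix preincubated with compound 10 min at room temperature, then NADPH regeneration added for 1 h at room temperature. Detection reagent added for 20 min; luciferin light read as relative luminescence units.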
For orientation: Quantitative high-throughput screening tests each substance at several concentrations.

For experiment [2], the target named is Cytochrome P450 2C9 (Homo sapiens) (UniProt P11712). Nature of the experiment: Cytochrome P450 family 2 subfamily C member 9 (CYP2C9) small molecule antagonists: luciferase biochemical (cell-free) qHTS assay (AID 1645842). For activity change, negative = inhibition: series mostly up to about 57 µM; % is set by controls: 0 for no effect and ±100 for the full control effect. Note: nearly all actives have a fitted effect of over 55% in size. Note: potency is the fitted concentration of half-maximal effect. A digest of the protocol:
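Luminescence, after 20 min with luciferin detection reagent, reflected CYP2C9 turnover during a 1 h NADPH-driven reaction at 37C. Enzyme-substrate mix contained 0.4% bovine serum albumin and was preincubated with compound 10 min at room temperature.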

For experiment [3], the target named is Cytochrome P450 3A4 (Homo sapiens) (UniProt P08684). Nature of the experiment: Cytochrome P450 family 3 subfamily A member 4 (CYP3A4) small molecule antagonists: luciferase qHTS assay (AID 1645841). Note: nearly all actives have a fitted effect of over 45% in size. A digest of the protocol:
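Luminescent CYP3A4 activity readout: compounds plus enzyme-substrate mix 10 min at room temperature, reaction started with NADPH regenerating system for 1 h, stopped with detection reagent, read after 20 min. Ketoconazole served as control.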

Experiment [4] can be described thus: Primary qHTS for inhibitors of nuclear receptor binding SET domain protein 2 (NSD2) in an isogenic RCH-ACV NSD2 p.E1099K mutant (9B) (AID 1645876; active = well fitted curve in the direction sought with a large enough effect; an effect the other way counts as inactive or inconclusive; note: nearly all actives have a fitted effect of over 70% in size; note: potency is the fitted concentration of half-maximal effect; for activity change, negative = viability loss: % is set by controls: 0 for no effect and ±100 for the full control effect).
Experiment [5] can be described thus: Primary qHTS for inhibitors of nuclear receptor binding SET domain protein 2 (NSD2) in an RCH-ACV wild type WT cells (2C) (AID 1645877; active = well fitted curve in the direction sought with a large enough effect; an effect the other way counts as inactive or inconclusive; note: nearly all actives have a fitted effect of over 70% in size; note: potency is the fitted concentration of half-maximal effect).
The target of experiment [6] is Papain (Carica papaya) (UniProt P00784). Briefly: Primary qHTS assay for inhibitors of the protease papain (AID 1645873; active = well fitted curve in the direction sought with a large enough effect; an effect the other way counts as inactive or inconclusive;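 note: papain turnover of Z-FR-AMC read as the AMC fluorescence gain over 10 min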; note: potency is the fitted concentration of half-maximal effect; for activity change, negative = inhibition: series mostly up to about 50 µM; % is set by controls: 0 for no effect and ±100 for the full control effect).
Experiment [7] has as its target N-terminal Xaa-Pro-Lys N-methyltransferase 1 (Homo sapiens) (UniProt Q9BV86). Briefly: Confirmatory qHTS for Inhibitors of N-terminal methyltransferase 1 (NTMT1): MTaseGlo Assay (AID 1645874; active = well fitted curve in the direction sought with a large enough effect; an effect the other way counts as inactive or inconclusive; note: potency is the fitted concentration of half-maximal effect; nearly all actives have a fitted effect of over 65% in size). To be noted: NTMT1 enzyme, MTase-Glo SAH luminescence. The procedure, abridged:
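NTMT1 (125 nM) preincubated 15 min with compound and 100 uM SAM, then 1 uM SPKRIA peptide added for 30 min at room temperature. SAH detected by MTase-Glo luminescence; normalized to no-enzyme and DMSO controls, fitted to 4-parameter Hill.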

Sequence of Papain (Carica papaya) (P00784 whole entry, looked up): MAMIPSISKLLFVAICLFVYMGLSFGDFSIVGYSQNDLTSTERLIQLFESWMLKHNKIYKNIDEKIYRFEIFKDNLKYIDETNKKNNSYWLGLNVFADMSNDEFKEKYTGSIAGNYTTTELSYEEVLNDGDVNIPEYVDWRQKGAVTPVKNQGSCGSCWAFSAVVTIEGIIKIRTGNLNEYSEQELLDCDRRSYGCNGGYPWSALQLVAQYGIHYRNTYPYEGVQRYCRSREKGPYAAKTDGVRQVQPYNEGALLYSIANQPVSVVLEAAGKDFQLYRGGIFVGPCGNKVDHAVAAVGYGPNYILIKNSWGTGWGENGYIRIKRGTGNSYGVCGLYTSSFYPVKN
Sequence of Cytochrome P450 2C9 (Homo sapiens) (P11712 whole entry, looked up): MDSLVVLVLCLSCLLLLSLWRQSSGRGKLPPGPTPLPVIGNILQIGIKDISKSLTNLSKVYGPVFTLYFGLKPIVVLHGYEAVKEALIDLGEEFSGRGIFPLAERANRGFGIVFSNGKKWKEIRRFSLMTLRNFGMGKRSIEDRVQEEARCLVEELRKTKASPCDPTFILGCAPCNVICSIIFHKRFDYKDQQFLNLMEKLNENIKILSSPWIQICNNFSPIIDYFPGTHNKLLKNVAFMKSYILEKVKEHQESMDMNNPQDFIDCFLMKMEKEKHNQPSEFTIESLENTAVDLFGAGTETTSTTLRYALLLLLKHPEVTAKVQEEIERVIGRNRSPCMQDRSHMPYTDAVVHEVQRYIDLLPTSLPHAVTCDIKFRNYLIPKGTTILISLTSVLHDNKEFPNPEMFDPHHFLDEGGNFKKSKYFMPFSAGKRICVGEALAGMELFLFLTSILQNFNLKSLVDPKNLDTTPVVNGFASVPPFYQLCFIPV
Sequence of Cytochrome P450 2D6 (Homo sapiens) (P10635 whole entry, looked up): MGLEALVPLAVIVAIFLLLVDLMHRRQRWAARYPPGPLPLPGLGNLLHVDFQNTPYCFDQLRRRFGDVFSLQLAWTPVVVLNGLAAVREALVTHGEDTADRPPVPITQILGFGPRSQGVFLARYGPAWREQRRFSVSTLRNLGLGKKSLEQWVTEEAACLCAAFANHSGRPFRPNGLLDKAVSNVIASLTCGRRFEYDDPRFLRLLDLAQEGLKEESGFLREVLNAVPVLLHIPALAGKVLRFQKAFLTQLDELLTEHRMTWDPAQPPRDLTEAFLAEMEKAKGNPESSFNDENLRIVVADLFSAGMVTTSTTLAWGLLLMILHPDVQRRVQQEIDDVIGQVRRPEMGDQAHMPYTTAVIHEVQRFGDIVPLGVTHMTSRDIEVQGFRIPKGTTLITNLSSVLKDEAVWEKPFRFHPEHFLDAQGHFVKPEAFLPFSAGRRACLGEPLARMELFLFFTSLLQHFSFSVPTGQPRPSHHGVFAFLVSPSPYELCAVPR
Sequence of Cytochrome P450 3A4 (Homo sapiens) (P08684 whole entry, looked up): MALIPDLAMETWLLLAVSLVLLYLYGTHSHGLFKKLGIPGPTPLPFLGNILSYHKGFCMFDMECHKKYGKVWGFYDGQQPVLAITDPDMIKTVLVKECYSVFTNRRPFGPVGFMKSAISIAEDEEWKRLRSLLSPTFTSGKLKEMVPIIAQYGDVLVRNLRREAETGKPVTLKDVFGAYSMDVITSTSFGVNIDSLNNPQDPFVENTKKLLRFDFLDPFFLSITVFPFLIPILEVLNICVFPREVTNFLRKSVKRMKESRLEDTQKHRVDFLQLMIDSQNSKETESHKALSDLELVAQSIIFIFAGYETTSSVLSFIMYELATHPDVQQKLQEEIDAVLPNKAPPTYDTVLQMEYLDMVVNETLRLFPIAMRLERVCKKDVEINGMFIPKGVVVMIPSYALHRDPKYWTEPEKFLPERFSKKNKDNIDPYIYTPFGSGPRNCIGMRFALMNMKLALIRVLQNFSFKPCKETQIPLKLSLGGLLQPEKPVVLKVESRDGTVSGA
Sequence of N-terminal Xaa-Pro-Lys N-methyltransferase 1 (Homo sapiens) (Q9BV86 whole entry, looked up): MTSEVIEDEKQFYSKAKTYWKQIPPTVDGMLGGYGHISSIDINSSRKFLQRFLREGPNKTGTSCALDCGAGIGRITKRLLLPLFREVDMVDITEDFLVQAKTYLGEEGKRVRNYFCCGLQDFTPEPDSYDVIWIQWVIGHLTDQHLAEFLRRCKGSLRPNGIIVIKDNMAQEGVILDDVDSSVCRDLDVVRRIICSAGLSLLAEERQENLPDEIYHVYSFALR

For `CC(C)(C)C(=O)C(Oc1ccc(Cl)cc1)n1ccnc1` (stereo not drawn), the Potency in experiment [1] was 17.4 µM (active); in experiment [2] it was 2.75 µM (active).

`CC(=O)NC(Cc1ccccc1)C(=O)O` (stereo not drawn): the Potency result in experiment [1], in experiment [2], in experiment [4] and in experiment [5] was “inactive” throughout. In addition, in experiment [3], the compound was classed as inactive.

As to `CNCCCC1c2ccccc2C=Cc2ccccc21`, the Potency in experiment [1] was 3.09 µM (active). Also, the Potency result in experiment [2] and in experiment [6] was “inactive” in each case.

For `C[C@H](NC(CCc1ccccc1)C(=O)O)C(=O)N1CCC[C@H]1C(=O)O` (stereo partly drawn), the Potency entry in experiment [1], in experiment [2], in experiment [6], in experiment [4] and in experiment [5] was “inactive” throughout.

Regarding `CCN(CC)CCNC(=O)c1cc(Cl)c(N)cc1OC`, the Potency in experiment [1] is 15.5 µM (active). Besides, the call in experiment [3] was inactive. Besides, the Potency result in experiment [2], in experiment [6], in experiment [4] and in experiment [5] was “inactive” in each case.

On to `CCCn1cnc2c1c(=O)n(CCCCC(C)=O)c(=O)n2C`, for which the Potency entry in experiment [1], in experiment [2], in experiment [6], in experiment [4] and in experiment [5] was “inactive” in each case.

Take `O=c1[nH]c(=O)c2[nH]c(=O)[nH]c2[nH]1`: the activity change, negative = inhibition in experiment [1] was 4.14% [at 11.5 µM]; in experiment [2] it was 8.18% [at 11.5 µM].

Take `Nc1ccc(S(=O)(=O)Nc2ccc(Cl)nn2)cc1`: in experiment [1], the Potency entry was “inactive”.

Turning to `CC(CN1c2ccccc2Sc2ccccc21)N(C)C` (stereo not drawn), the Potency in experiment [1] was 2.45 µM (active); in experiment [4], 16.8 µM (active). Moreover, the Potency entry in experiment [2] and in experiment [6] was “inactive” throughout.

As for `CCCCN(CCCC)CC(O)c1cc(Cl)cc2c1-c1ccc(Cl)cc1/C2=C/c1ccc(Cl)cc1` (stereo not drawn), the Potency in experiment [1] was 0.347 µM (active); in experiment [2], 21.9 µM (active); in experiment [4], 15 µM (active); in experiment [5] it was 13.3 µM (active). In addition, the Potency result in experiment [6] is “inactive”.

Consider `CS(=O)(=O)c1ccc([C@@H](O)[C@@H](CF)NC(=O)C(Cl)Cl)cc1`, for which the Potency result in experiment [1] and in experiment [2] was “inactive” each time.

For `CN1CCCCC1CCN1c2ccccc2Sc2ccc(S(C)=O)cc21` (stereo not drawn), the Potency in experiment [1] was 0.0219 µM (active). Also, in experiment [2], the Potency entry was “inactive”.

For the compound `Cc1cc(N)c2ccccc2[n+]1CCCCCCCCCC[n+]1c(C)cc(N)c2ccccc21`, the values for the Potency in experiment [1], in experiment [6] and in experiment [4] were 5.35 µM (active), 15.8 µM (active) and 2.9 µM (active), respectively. For the same compound, the Potency entry in experiment [2] is “inactive”.

In the case of `Cc1cc(C(C#N)c2ccc(Cl)cc2)c(Cl)cc1NC(=O)c1cc(I)cc(I)c1O` (stereo not drawn), the values for the Potency in experiment [1] and in experiment [2] were 11 µM (active) and 21.9 µM (active), respectively.

On to `Cc1cc2c(cc1S(N)(=O)=O)S(=O)(=O)CCC2`, for which the Potency result in experiment [1], in experiment [2], in experiment [4] and in experiment [5] was “inactive” in each case. Besides, the call in experiment [3] was inactive.

Consider `NC(N)=NCCC[C@H](N)C(=O)O`, for which the activity change, negative = inhibition was 2.59% [at 4.83 µM] in experiment [1] and -6.78% [at 4.83 µM] in experiment [2]. For the same compound, in experiment [6], the Potency entry is “inactive”. In experiment [4], the outcome was “inactive [at 4.96 µM]”.

As to `CN(N=O)C(=O)N[C@@H]1[C@@H](O)[C@H](O)[C@@H](CO)O[C@@H]1O`, the Potency entry in experiment [1], in experiment [2], in experiment [4] and in experiment [5] was “inactive” throughout. Also, the compound was called inactive in experiment [3].

Consider `C[C@](N)(Cc1ccc(O)cc1)C(=O)O`, for which the results for the activity change, negative = inhibition in experiment [1] and in experiment [2] were 8.94% [at 4.83 µM] and 1.65% [at 4.83 µM], respectively. The Potency entry in experiment [6] is “inactive”. Further, the activity change, negative = viability loss in experiment [4] is -3.71% [at 4.96 µM].

For `CN1CCN(C2Cc3ccccc3Sc3ccc(Cl)cc32)CC1` (stereo not drawn), the Potency was 0.121 µM (active) in experiment [1] and 8.49 µM (active) in experiment [2]. Also, the Potency entry in experiment [6] was “inactive”.

Regarding `NC(CSCC(=O)O)C(=O)O` (stereo not drawn), the Potency result in experiment [1] and in experiment [2] was “inactive” throughout.

As for `CCN(CC)CCSC(=O)C(c1ccccc1)c1ccccc1`, the Potency is 5.49 µM (active) in experiment [1] and 13.8 µM (active) in experiment [2].

In the case of `[Cl][In]([Cl])[Cl]`, the Potency result in experiment [1] and in experiment [2] was “inactive” each time. In addition, the call in experiment [3] was inactive. Further, the Potency in experiment [7] was 4.91 µM (active); in experiment [4] it was 24.3 µM (active).

Turning to `Nc1cc(=O)[nH]c(N)n1`, the Potency entry in experiment [1], in experiment [2], in experiment [6], in experiment [4] and in experiment [5] was “inactive” each time.

In the case of `CC(=O)c1ccc2c(c1)N(CCCN(C)C)c1ccccc1S2`, in experiment [1], the Potency is 0.436 µM (active). For the same compound, the Potency entry in experiment [2] and in experiment [6] was “inactive” in each case.

In the case of `CN(C)CCC=C1c2ccccc2CCc2ccccc21`, the Potency in experiment [1] was 5.49 µM (active) and 9.52 µM (active). In addition, the Potency entry in experiment [2] and in experiment [6] was “inactive” in each case.

For `CC[C@H]1CN2CCc3cc(OC)c(OC)cc3[C@@H]2C[C@@H]1C[C@H]1NCCc2cc(OC)c(OC)cc21`, the Potency result in experiment [1], in experiment [2] and in experiment [6] was “inactive” in each case. Further, the Potency in experiment [4] is 84.1 nM (active) and 132 nM (active); in experiment [5], 59.6 nM (active) and 118 nM (active).

In the case of `C[C@@H]1CC[C@@]2(OC1)O[C@H]1C[C@H]3[C@@H]4CC[C@H]5C[C@@H](O)CC[C@]5(C)[C@H]4CC(=O)[C@]3(C)[C@H]1[C@@H]2C`, the figures for the activity change, negative = inhibition in experiment [1], in experiment [3] and in experiment [2] were 8.49% [at 4.83 µM], 37% [at 4.83 µM] and 5.2% [at 4.83 µM], respectively. Moreover, the activity change, negative = viability loss in experiment [4] was -10.8% [at 4.96 µM]. Further, the outcome in experiment [5] was “inactive [at 4.96 µM]”.

With `C[C@H](N)[C@H](O)c1cccc(O)c1`, the Potency entry in experiment [1], in experiment [4] and in experiment [5] was “inactive” throughout. For the same compound, the compound was called inactive in experiment [3].

`C=Cc1c(C)c2cc3[nH]c(cc4nc(cc5nc(cc1[nH]2)C(C)=C5CCC(=O)O)C(CCC(=O)O)=C4C)c(C)c3C=C`: the Potency result in experiment [1], in experiment [2] and in experiment [6] was “inactive” in each case. The call in experiment [3] was inactive. Moreover, the Potency in experiment [7] is 34.5 µM (active).
